Molecules are shown by their SMILES. Records with an inconclusive call do not appear. Unmarked numbers belong to inactive results. Activity calls are given as the source filed them. Calls follow the shape of the dose curve; as a rule, active = well fitted cell-killing curve with a large enough effect; inconclusive = small, poorly fitted or top-dose-only effect, or effect the other way; inactive = flat fitted curve, though single readings scatter.

From PubChem BioAssay (NCATS) come the findings set out here.
% is scaled to controls: 0 for no effect and ±100 for the full control effect; potency is read from the fitted curve at half-maximal effect.

The test system of one assay is Hek293T. Kind of assay: Primary qHTS to identify gynecologic anti-cancer compounds using libraries of approved drugs and bioactive compounds (AID 1345084). Also: nearly all actives have a fitted effect of over 55% in size. To be noted: Gynecologic cancer cell panel viability, ATPlite luminescence, 48 h, control line for the selectivity index; series mostly up to 57.5 µM; activity change, negative = cytotoxicity: at the top concentration. In outline:
(§1)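 Five-point cytotoxicity, 48 h drug exposure at 37 C, 5% CO2, on cells seeded 16 h beforehand. ATP content read by ATPlite luminescence.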
On to `CC(=O)O[C@@H]1[C@H](O[C@@H]2OC[C@](O)(CO)[C@H]2O)[C@@H](O[C@@H]2O[C@@H](C)[C@H](O)[C@@H](O)[C@H]2O)[C@H](OC(=O)[C@]23CCC(C)(C)C[C@H]2C2=CCC4[C@@]5(C)C[C@H](O)[C@H](O[C@@H]6O[C@H](C(=O)O)[C@@H](O)[C@H](O)[C@H]6O)[C@@](C)(C(=O)O)C5CC[C@@]4(C)[C@]2(C)CC3)O[C@@H]1C` (some centres not stated), for which the activity change, negative = cytotoxicity is 9.21% [at 11.6 µM].
Turning to `CNC(=O)c1ccc(Nc2ncc(C(F)(F)F)c(NCc3nccnc3N(C)S(C)(=O)=O)n2)cc1`, the Potency was 8910 nM (active).
As for `COC1CCCC/C(C)=C/C2C=C(C)C(C)C3C(CC(C)C)NC(=O)C23C(=O)C1` (configuration not stated), the “activity change, negative = cytotoxicity” value is -0.75% [at 25.3 µM].
Same read-out and setting: the result for `CN1CCC(c2c[nH]c3ccc(NC(=O)c4ccc(F)cc4)cc23)CC1` reads -0.385%.
Same read-out and setting: the result for `NCc1ccc(OCCCc2sc(-c3ccc4c(c3)/C(=N/Nc3nc5ccccc5s3)CCC4)nc2C(=O)O)cc1` reads -1.31%.
With `C=C1CCC2C(C)(C)CC(=O)CC2(C)C1CCC(C)CCOC(C)=O` (configuration not stated), the “activity change, negative = cytotoxicity” value is -5.15% [at 38.5 µM].
Still for that read-out and setting: the result for `CN(NC(=O)CC(=O)NN(C)C(=S)c1ccccc1)C(=S)c1ccccc1` reads -35.8%; that for `CCC(=O)O[C@]1(C(=O)CCl)[C@@H](C)C[C@H]2[C@@H]3C[C@H](F)C4=CC(=O)C=C[C@]4(C)[C@@]3(F)[C@@H](O)C[C@@]21C`, 1.31%.
Turning to `Nc1c(Br)cc(Br)cc1CNC1CCC(O)CC1` (configuration not stated), the “activity change, negative = cytotoxicity” value was -6.49%.
For `C=CCc1ccc(O[C@@H]2O[C@H](CO)[C@@H](O)[C@H](O)[C@H]2O)c(OC)c1`, the “activity change, negative = cytotoxicity” value was -5.37% [at 38.5 µM].
For the compound `CN(C)C/C=C/C(=O)Nc1ccc(C(=O)Nc2cccc(Nc3ncc(Cl)c(-c4c[nH]c5ccccc45)n3)c2)cc1`, the Potency was 1260 nM (active).
The same measure, in the same setting: to `CC(=O)c1cnc2ccc(-c3cc(Cl)c(O)c(Cl)c3)nc2c1NC1CCC(CN(C)C)CC1` (configuration not stated) belongs 562 nM (active).
The same measure, in the same setting: to `COc1cc(N2CCC(N(C)C)CC2)ccc1Nc1ncc(Cl)c(Nc2ccccc2P(C)(C)=O)n1` belongs 10000 nM (active).
As to `Cc1nc2c(-c3cnc(N)nc3)nc(N3CCOCC3)nc2n1C(C)C`, the Potency is 708 nM (active).
Turning to `CC1=CC(=O)C[C@H]2[C@@H]1CC[C@@H](C)[C@]21CO[C@H](c2ccoc2)C1=O`, the “activity change, negative = cytotoxicity” value is -13.1% [at 38.5 µM].
Regarding `NS(=O)(=O)OC[C@@H]1C[C@@H](n2ccc3c(N[C@H]4CCc5ccccc54)ncnc32)C[C@@H]1O`, the Potency was 2510 nM (active).
Turning to `CC(C)C1(O[C@@H]2O[C@H](CO)[C@@H](O)[C@H](O)[C@H]2O)CC=C(CO)CC1` (some centres not stated), the “activity change, negative = cytotoxicity” value was 4.83% [at 38.5 µM].
For the compound `Cc1cc(C)c(S(=O)(=O)N(Cc2ccc(-c3cccc(S(C)(=O)=O)c3)cc2)Cc2ccc(C(F)(F)F)o2)c(C)c1`, the “activity change, negative = cytotoxicity” value is 1%.

For the next assay, the system named is JEG-3. The description is as above. To be noted: Gynecologic cancer cell panel viability, ATPlite luminescence, 48 h; series mostly up to 57.5 µM; activity change, negative = cytotoxicity: at the top concentration. The method in brief: as §1
`CC(=O)O[C@@H]1[C@H](O[C@@H]2OC[C@](O)(CO)[C@H]2O)[C@@H](O[C@@H]2O[C@@H](C)[C@H](O)[C@@H](O)[C@H]2O)[C@H](OC(=O)[C@]23CCC(C)(C)C[C@H]2C2=CCC4[C@@]5(C)C[C@H](O)[C@H](O[C@@H]6O[C@H](C(=O)O)[C@@H](O)[C@H](O)[C@H]6O)[C@@](C)(C(=O)O)C5CC[C@@]4(C)[C@]2(C)CC3)O[C@@H]1C` (some centres not stated): the activity change, negative = cytotoxicity is 0.39% [at 11.6 µM].
Still for that read-out and setting: the result for `Nc1ccn([C@@H]2C(F)=C(CO)[C@@H](O)[C@H]2O)c(=O)n1` reads 0.0805%; that for `Cc1nnc(C(C)C)n1C1CC2CCC(C1)N2CCC(NC(=O)C1CCC(F)(F)CC1)c1ccccc1` (configuration not stated), -6.79%.
The same measure, in the same setting: to `COC1CCCC/C(C)=C/C2C=C(C)C(C)C3C(CC(C)C)NC(=O)C23C(=O)C1` (configuration not stated) belongs 3.97% [at 25.3 µM]; to `CN1CCC(c2c[nH]c3ccc(NC(=O)c4ccc(F)cc4)cc23)CC1`, 1.23%; to `NCc1ccc(OCCCc2sc(-c3ccc4c(c3)/C(=N/Nc3nc5ccccc5s3)CCC4)nc2C(=O)O)cc1`, 7.91%.
The same measure, in the same setting: the result for `O=C(O)C[C@H](O)C[C@H](O)/C=C/c1c(C2CC2)nc2ccccc2c1-c1ccc(F)cc1` reads -29.9%; that for `C=C1CCC2C(C)(C)CC(=O)CC2(C)C1CCC(C)CCOC(C)=O` (configuration not stated), 1.21% [at 38.5 µM]; that for `O=C(Nc1cccnn1)N1CCC(=Cc2cccc(Oc3ccc(C(F)(F)F)cn3)c2)CC1`, -20.3%.
`CN(NC(=O)CC(=O)NN(C)C(=S)c1ccccc1)C(=S)c1ccccc1`: the “activity change, negative = cytotoxicity” value is -4.3%.
On to `CCC(=O)O[C@]1(C(=O)CCl)[C@@H](C)C[C@H]2[C@@H]3C[C@H](F)C4=CC(=O)C=C[C@]4(C)[C@@]3(F)[C@@H](O)C[C@@]21C`, for which the “activity change, negative = cytotoxicity” value was 3.08%.
Same read-out and setting: the result for `Nc1c(Br)cc(Br)cc1CNC1CCC(O)CC1` (configuration not stated) reads -25.5%; that for `C=CCc1ccc(O[C@@H]2O[C@H](CO)[C@@H](O)[C@H](O)[C@H]2O)c(OC)c1`, 5.29% [at 38.5 µM].
Take `CN(C)C/C=C/C(=O)Nc1ccc(C(=O)Nc2cccc(Nc3ncc(Cl)c(-c4c[nH]c5ccccc45)n3)c2)cc1`: the Potency is 3550 nM (active).
In the case of `CC1=CC(=O)C[C@H]2[C@@H]1CC[C@@H](C)[C@]21CO[C@H](c2ccoc2)C1=O`, the “activity change, negative = cytotoxicity” value was -6.08% [at 38.5 µM].
Turning to `NS(=O)(=O)OC[C@@H]1C[C@@H](n2ccc3c(N[C@H]4CCc5ccccc54)ncnc32)C[C@@H]1O`, the Potency entry was “inactive”.
Consider `CC(C)C1(O[C@@H]2O[C@H](CO)[C@@H](O)[C@H](O)[C@H]2O)CC=C(CO)CC1` (some centres not stated), for which the “activity change, negative = cytotoxicity” value was 18.3% [at 38.5 µM].
Same read-out and setting: the result for `Cc1cc(C)c(S(=O)(=O)N(Cc2ccc(-c3cccc(S(C)(=O)=O)c3)cc2)Cc2ccc(C(F)(F)F)o2)c(C)c1` reads 10.6%; that for `CCc1nc(C(N)=O)c(Nc2ccc(N3CCC(N4CCN(C)CC4)CC3)c(OC)c2)nc1NC1CCOCC1`, -19.6% [at 38.5 µM].
